This passage reports outcome and AC50 results from PubChem BioAssay (EPA / NIEHS).

SMILES strings stand for the structures. Active and inactive are the calls of the source. How the source made its calls: active means hit-call score of the fitted dose curve at least 0.9, where 1 is the maximum; inactive means score below 0.9.

The nature of assay [1]: ATG_GLI_CIS: Attagene CIS-FACTORIAL HepG2 Assay for human Zinc Finger Protein GLI1 (AID 2282945). Conditions: HepG2, Attagene cis-factorial reporter mRNA, GLI element; actives raise or lower the signal. The procedure, abridged: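 Bidirectional curve fits relative to DMSO, using reporter mRNA levels from RT-PCR plus capillary electrophoresis. Cells were HepG2 transiently carrying cis-regulated reporter constructs, harvested 24 h after dosing.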

In assay [2] the target is Bile acid receptor (Homo sapiens) (UniProt Q96RI1). The assay can be described thus: ATG_IR1_CIS: Attagene CIS-FACTORIAL HepG2 Assay for human Nuclear Receptor Subfamily 1 Group H Member 4 (NR1H4), IR1 submotif (AID 2282946). Particulars: IR1 reporter transcription, actives raise or lower the signal. The procedure, abridged: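 Cells (human HepG2) carry transiently transfected cis-promoter reporter transcription units. Compounds are incubated 24 h, total RNA is reverse-transcribed and amplified, and labelled fragments are resolved by capillary electrophoresis. Curves use DMSO as baseline.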
Chain of Bile acid receptor (Homo sapiens) (Q96RI1 whole entry, looked up, the tested form may be a part): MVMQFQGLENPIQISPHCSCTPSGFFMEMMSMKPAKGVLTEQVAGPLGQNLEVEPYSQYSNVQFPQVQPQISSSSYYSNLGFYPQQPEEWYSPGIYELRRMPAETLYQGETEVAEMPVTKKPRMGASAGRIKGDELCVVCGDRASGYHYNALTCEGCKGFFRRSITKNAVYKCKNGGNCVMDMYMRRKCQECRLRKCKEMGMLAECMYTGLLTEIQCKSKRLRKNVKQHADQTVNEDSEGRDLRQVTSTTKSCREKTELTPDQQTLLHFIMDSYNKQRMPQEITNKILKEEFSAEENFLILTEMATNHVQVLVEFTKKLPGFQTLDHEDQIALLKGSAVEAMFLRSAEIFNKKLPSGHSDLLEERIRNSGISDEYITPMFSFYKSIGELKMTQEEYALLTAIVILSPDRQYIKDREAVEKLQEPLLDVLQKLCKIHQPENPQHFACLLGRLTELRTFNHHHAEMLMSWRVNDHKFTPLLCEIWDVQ

The nature of assay [3]: ATG_ISRE_CIS: Attagene CIS-FACTORIAL HepG2 Assay for human Interferon Regulatory Factor 1 (IRF1) binding to an Interferon-Stimulated Response Element (ISRE) (AID 2282948). Conditions: HepG2 ISRE cis-reporter (Attagene), mRNA transcription readout; actives raise or lower the signal. In short, it runs like this:
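Quantitation relies on labelled RT-PCR fragments separated by capillary electrophoresis. Human HepG2 cells bearing cis-promoter reporter constructs were treated 24 h; DMSO served as baseline for bidirectional fitting.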

A short description of assay [4]: ATG_M_32_CIS: Attagene CIS-FACTORIAL HepG2 Assay for M32 Transcription Factor (Internal Marker) (AID 2282949).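 Further: background control marker of the multiplexed CIS panel rather than a real target.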 Particulars: HepG2 Attagene cis-factorial M32 reporter, mRNA; actives raise or lower the signal. The procedure, abridged: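 Fluorescent capillary electrophoresis peaks of HpaI-digested, FAM-labelled RT-PCR reporter products give the signal. Source: transiently transfected human liver HepG2 cells, 24 h after chemical dosing; bidirectional fitting against DMSO.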

In assay [5] the target is Heat shock factor protein 1 (Homo sapiens) (UniProt Q00613). The assay can be described thus: ATG_HSE_CIS: Attagene CIS-FACTORIAL HepG2 Assay for human Heat Shock Transcription Factor 1 (HSE) (AID 2282953). Conditions: HepG2 HSE cis-reporter, Attagene RNA transcription; actives raise or lower the signal. In short, it runs like this:
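Endogenous transcription factor activity in transiently transfected HepG2, read as reporter mRNA by RT-PCR with fluorescent capillary electrophoresis after 24 h. Gain or loss of signal fitted versus DMSO baseline.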

Assay [6] in a line: ATG_MRE_CIS: Attagene CIS-FACTORIAL HepG2 Assay for human Metal Responsive Element (MRE) (AID 2282954). Conditions: HepG2 MRE cis-reporter transcription, Attagene multiplex; actives raise or lower the signal. The procedure, abridged:
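Transient MRTU transfection of HepG2 (FuGene 6); 24 h dosing; total RNA → oligo(dT) RT, PCR, 6-FAM primer extension, HpaI cut, CE. Bidirectional fit vs DMSO.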

Assay [7] is described as follows: ATG_PBREM_CIS: Attagene CIS-FACTORIAL HepG2 Assay for human Phenobarbital-responsive Enhancer Module (PBREM) (AID 2282955). Conditions: HepG2 PBREM cis-reporter, Attagene multiplexed transcription; actives raise or lower the signal. The procedure, abridged:
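Readout: reporter mRNA, fluorescent RT-PCR fragments separated by capillary electrophoresis. System: HepG2 transiently transfected with cis-regulated reporter units. Exposure: 24 h. Analysis: bidirectional, DMSO baseline.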

For assay [8], the target named is Paired box protein Pax-6 (Homo sapiens) (UniProt P26367). The assay can be described thus: ATG_Pax6_CIS: Attagene CIS-FACTORIAL HepG2 Assay for human Paired Box 6 (PAX6) (AID 2282956). Conditions: HepG2 CIS-FACTORIAL PAX6 reporter transcription, RNA readout; actives raise or lower the signal. In short, it runs like this:
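After twenty-four hours of chemical exposure, transfected HepG2 cells are harvested for RNA. Cis-promoter reporter transcripts are amplified, fluorescently labelled and sized by capillary electrophoresis, with gain and loss of signal scored against DMSO.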

Assay [9] in a line: ATG_PXRE_CIS: Attagene CIS-FACTORIAL HepG2 Assay for human Pregnane X Receptor Element (PXRE) (AID 2282957). Particulars: HepG2 Attagene CIS-FACTORIAL PXRE reporter, mRNA; actives raise or lower the signal. In short, it runs like this: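 Transiently transfected HepG2 cells were dosed and incubated for 24 h. RNA was then isolated, DNase-treated, reverse-transcribed and reporter sequences amplified. Labeled, HpaI-digested fragments were quantified by capillary electrophoresis against DMSO.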

Assay [10] can be described thus: ATG_PPRE_CIS: Attagene CIS-FACTORIAL HepG2 Assay for human Peroxisome Proliferator-activated Response Element (PPRE) (AID 2282958). Particulars: HepG2 PPRE cis-element reporter, Attagene transcription factor profiling; actives raise or lower the signal. The procedure, abridged:
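After human HepG2 hepatoma cells were transiently transfected with cis-promoter reporter constructs, they were exposed to test chemicals for 24 hours. Reporter RNA was then reverse-transcribed, PCR-amplified, FAM-labeled, HpaI-digested and quantified by capillary electrophoresis.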

A short description of assay [11]: ATG_RORE_CIS: Attagene CIS-FACTORIAL HepG2 Assay for human RAR-related Orphan Receptor Element (RORE) (AID 2282959). Particulars: HepG2 Attagene cis-factorial RORE reporter, mRNA; actives raise or lower the signal. In short, it runs like this:
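Measured here: transcript induction of a cis-regulated reporter in HepG2 cells transiently transfected via FuGene 6. After 24 h, RNA was processed by RT-PCR and fluorescent capillary electrophoresis; DMSO defined baseline activity.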

Assay [12] is described as follows: ATG_Sox_CIS: Attagene CIS-FACTORIAL HepG2 Assay for human SRY-box transcription factor (SOX) (AID 2282960). Conditions: HepG2 Attagene cis-factorial SOX reporter, mRNA; actives raise or lower the signal. The procedure, abridged:
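Using transiently transfected HepG2 cells, reporter transcription driven by cis elements was assessed 24 h after dosing. Signal was fluorescence of capillary-separated RT-PCR products, with DMSO defining baseline activity.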

Assay [13] addresses Transcription factor Sp1 (Homo sapiens) (UniProt P08047). As to the kind of experiment: ATG_Sp1_CIS: Attagene CIS-FACTORIAL HepG2 Assay for human Specificity Protein 1 (Sp1) (AID 2282961). Particulars: HepG2 Sp1 cis-reporter transcription, actives raise or lower the signal. The procedure, abridged:
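After transient transfection of HepG2 cells with cis-promoter reporter units and 24 h chemical treatment, reporter transcripts were quantified by RT-PCR and capillary electrophoresis fluorescence. Gain- and loss-of-signal fitted against DMSO.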

The nature of assay [14]: ATG_SREBP_CIS: Attagene CIS-FACTORIAL HepG2 Assay for human Sterol Regulatory Element Binding (SREBP) (AID 2282962). Particulars: HepG2 Attagene cis-factorial SREBP reporter, mRNA; actives raise or lower the signal. In short, it runs like this:
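Twenty-four hours after chemical dosing of transfected HepG2 cultures, reporter RNA was converted to cDNA, amplified, end-labelled with 6-FAM and resolved by capillary electrophoresis. Responses were fitted relative to DMSO.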

Assay [15] concerns the target Signal transducer and activator of transcription 3 (Homo sapiens) (UniProt P40763). As to the kind of experiment: ATG_STAT3_CIS: Attagene CIS-FACTORIAL HepG2 Assay for human Signal Transducer and Activator of Transcription 3 (STAT3) (AID 2282963). Particulars: HepG2, Attagene cis-factorial STAT3 reporter transcription; actives raise or lower the signal. In short, it runs like this:
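Endogenous STAT3-responsive cis-element activity was read in transiently transfected HepG2 cells after 24 h treatment. Reporter transcripts were quantified via RT-PCR and capillary electrophoresis, with DMSO as negative control and bidirectional curve fitting.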

Assay [16] is described as follows: ATG_TA_CIS: Attagene CIS-FACTORIAL HepG2 Assay for human TA Basal Promoter (AID 2282964). Conditions: HepG2 Attagene CIS-factorial TA basal promoter reporter; actives raise or lower the signal. In short, it runs like this: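 Background-control readout: TA basal promoter reporter mRNA, fitted in both directions relative to DMSO. Measured by RT-PCR and capillary electrophoresis 24 hours after treating HepG2 human liver cells transiently carrying multiplexed cis-regulated reporter constructs.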

In assay [17] the target is Hepatocyte nuclear factor 6 (Homo sapiens) (UniProt Q9UBC0). The assay can be described thus: ATG_HNF6_CIS: Attagene CIS-FACTORIAL HepG2 Assay for human Hepatocyte Nuclear Factor 6 (HNF6) (AID 2282952). Particulars: HepG2 Attagene cis-factorial HNF6 reporter transcription; actives raise or lower the signal. In short, it runs like this: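 Reporter mRNA induction or loss in HepG2 after 24 h exposure; transient cis-MRTU transfection; fragments quantified by capillary electrophoresis; bidirectional analysis, DMSO as negative control.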
Chain of Hepatocyte nuclear factor 6 (Homo sapiens) (Q9UBC0 whole entry, looked up, the tested form may be a part): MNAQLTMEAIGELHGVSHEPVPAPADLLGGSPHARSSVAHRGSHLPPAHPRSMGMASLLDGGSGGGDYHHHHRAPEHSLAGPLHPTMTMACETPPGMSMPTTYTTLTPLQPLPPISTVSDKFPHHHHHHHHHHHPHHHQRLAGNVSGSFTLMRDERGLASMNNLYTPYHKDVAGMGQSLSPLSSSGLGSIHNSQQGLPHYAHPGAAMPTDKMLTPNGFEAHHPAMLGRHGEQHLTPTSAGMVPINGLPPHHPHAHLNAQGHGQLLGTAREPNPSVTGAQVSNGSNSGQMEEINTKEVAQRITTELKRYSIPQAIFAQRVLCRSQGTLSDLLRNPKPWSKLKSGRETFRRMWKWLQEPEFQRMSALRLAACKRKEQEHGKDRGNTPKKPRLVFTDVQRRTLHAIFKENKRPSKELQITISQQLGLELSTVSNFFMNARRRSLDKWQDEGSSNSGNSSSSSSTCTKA

Assay [18] can be described thus: ATG_M_06_CIS: Attagene CIS-FACTORIAL HepG2 Assay for M06 Transcription Factor (Internal Marker) (AID 2282950). Conditions: HepG2 Attagene CIS-FACTORIAL M06 internal marker reporter; actives raise or lower the signal. In short, it runs like this: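 Serves as a background control readout. Transfected HepG2 exposed to compounds for 24 h, then reporter transcripts quantified by fluorescent RT-PCR and capillary electrophoresis. Both directions fitted against DMSO baseline.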

The target in assay [19] is Hypoxia-inducible factor 1-alpha (Homo sapiens) (UniProt Q16665). As to the kind of experiment: ATG_HIF1a_CIS: Attagene CIS-FACTORIAL HepG2 Assay for human Hypoxia Inducible Factor 1 (HIF1A) (AID 2282951). Particulars: HepG2 Attagene cis-factorial HIF1a reporter transcription; actives raise or lower the signal. In short, it runs like this:
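Endogenous-TF cis reporter readout, human HepG2 cells, 24 h incubation; mRNA detected via RT-PCR and capillary electrophoresis fluorescence; DMSO-normalised bidirectional fitting.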

Chain of Transcription factor Sp1 (Homo sapiens) (P08047 whole entry, looked up): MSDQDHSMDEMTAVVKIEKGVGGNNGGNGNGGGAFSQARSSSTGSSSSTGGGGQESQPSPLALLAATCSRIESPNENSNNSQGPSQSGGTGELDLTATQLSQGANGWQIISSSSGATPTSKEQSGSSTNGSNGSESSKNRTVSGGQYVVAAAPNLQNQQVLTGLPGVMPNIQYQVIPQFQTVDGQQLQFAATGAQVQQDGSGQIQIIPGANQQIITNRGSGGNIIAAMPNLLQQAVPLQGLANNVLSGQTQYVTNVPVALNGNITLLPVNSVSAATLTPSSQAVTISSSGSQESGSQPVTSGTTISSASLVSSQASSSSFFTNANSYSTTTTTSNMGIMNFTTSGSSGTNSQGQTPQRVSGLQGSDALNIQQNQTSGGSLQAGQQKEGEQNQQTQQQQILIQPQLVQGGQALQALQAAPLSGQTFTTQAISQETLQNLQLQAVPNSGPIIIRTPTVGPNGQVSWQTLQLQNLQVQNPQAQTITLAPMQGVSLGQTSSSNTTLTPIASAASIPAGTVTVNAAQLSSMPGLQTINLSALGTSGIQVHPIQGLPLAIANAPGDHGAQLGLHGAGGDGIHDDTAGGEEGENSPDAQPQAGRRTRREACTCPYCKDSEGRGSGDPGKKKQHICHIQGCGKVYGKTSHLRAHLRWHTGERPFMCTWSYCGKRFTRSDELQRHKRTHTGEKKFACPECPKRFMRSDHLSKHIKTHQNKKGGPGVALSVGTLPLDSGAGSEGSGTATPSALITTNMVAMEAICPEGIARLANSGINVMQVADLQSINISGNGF
Chain of Paired box protein Pax-6 (Homo sapiens) (P26367 whole entry, looked up): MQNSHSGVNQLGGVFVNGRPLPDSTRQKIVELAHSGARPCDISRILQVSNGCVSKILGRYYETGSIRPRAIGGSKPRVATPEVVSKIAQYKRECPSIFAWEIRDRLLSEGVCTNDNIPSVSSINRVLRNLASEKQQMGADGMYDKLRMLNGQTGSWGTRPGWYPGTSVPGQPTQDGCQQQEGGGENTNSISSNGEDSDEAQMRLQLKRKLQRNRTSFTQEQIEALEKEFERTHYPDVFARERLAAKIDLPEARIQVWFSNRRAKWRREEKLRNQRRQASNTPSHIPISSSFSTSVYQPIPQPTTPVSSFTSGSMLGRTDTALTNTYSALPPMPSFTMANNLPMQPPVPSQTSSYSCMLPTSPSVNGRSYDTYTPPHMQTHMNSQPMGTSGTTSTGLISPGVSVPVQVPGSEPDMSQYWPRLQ
Chain of Signal transducer and activator of transcription 3 (Homo sapiens) (P40763 whole entry, looked up): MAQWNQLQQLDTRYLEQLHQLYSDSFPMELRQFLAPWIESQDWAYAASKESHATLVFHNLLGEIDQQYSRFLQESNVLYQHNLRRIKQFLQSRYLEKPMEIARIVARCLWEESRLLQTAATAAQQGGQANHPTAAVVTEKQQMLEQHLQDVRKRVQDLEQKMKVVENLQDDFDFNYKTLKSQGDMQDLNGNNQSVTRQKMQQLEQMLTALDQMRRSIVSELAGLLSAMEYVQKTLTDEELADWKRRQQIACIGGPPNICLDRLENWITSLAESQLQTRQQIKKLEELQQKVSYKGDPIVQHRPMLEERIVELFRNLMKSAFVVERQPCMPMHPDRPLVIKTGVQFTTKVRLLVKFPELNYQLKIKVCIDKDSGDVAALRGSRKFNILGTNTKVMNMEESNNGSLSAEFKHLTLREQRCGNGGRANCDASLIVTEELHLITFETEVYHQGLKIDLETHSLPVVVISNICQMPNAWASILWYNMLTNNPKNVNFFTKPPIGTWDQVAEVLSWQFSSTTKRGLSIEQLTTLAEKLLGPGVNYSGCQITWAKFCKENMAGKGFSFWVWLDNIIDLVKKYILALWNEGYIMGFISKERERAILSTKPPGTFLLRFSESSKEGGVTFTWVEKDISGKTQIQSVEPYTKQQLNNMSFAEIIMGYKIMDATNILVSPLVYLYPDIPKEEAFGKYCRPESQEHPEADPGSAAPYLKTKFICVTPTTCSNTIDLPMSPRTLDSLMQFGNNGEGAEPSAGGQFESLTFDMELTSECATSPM
Chain of Hypoxia-inducible factor 1-alpha (Homo sapiens) (Q16665 whole entry, looked up): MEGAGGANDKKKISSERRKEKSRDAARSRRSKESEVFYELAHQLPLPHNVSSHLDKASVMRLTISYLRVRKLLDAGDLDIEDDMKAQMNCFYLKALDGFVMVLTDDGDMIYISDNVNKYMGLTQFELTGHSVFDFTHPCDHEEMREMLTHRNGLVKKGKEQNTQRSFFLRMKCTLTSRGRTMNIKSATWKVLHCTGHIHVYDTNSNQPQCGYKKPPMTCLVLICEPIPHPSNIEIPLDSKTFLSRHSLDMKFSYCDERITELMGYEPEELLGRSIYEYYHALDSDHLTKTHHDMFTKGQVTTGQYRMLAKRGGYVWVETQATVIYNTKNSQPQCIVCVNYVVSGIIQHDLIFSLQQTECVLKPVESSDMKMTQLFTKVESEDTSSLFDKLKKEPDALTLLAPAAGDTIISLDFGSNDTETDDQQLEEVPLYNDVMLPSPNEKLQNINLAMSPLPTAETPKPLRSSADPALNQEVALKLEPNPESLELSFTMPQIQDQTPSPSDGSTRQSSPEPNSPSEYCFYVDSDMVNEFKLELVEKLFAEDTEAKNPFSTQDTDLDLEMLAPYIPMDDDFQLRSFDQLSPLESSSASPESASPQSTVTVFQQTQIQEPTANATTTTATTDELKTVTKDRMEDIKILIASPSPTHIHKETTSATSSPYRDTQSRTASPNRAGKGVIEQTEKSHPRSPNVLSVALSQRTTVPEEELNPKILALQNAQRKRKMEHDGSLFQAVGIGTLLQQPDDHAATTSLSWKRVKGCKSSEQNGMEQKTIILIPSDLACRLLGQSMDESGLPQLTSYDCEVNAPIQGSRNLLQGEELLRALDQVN
Chain of Heat shock factor protein 1 (Homo sapiens) (Q00613 whole entry, looked up): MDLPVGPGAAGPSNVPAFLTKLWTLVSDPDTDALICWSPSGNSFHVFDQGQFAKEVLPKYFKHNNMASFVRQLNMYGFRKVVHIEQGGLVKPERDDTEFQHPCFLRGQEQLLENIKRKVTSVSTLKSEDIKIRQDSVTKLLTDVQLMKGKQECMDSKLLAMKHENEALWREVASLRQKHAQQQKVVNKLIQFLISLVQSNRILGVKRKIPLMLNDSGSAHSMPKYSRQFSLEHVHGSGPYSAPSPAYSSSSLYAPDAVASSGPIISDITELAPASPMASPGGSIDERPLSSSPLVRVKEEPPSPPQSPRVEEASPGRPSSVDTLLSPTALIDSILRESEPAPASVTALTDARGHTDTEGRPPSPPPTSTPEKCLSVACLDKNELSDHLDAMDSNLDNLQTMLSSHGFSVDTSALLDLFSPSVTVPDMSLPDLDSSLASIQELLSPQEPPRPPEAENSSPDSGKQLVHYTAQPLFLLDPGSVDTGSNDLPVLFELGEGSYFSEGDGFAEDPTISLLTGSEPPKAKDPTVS

Usually AC50 stands for the concentration at which the activity in the assay is half-maximal. As for `CO[Si](OC)(c1ccccc1)c1ccccc1`, the compound was called inactive in assay [1], in assay [2], in assay [3], in assay [4], in assay [5] and in [6]. Further, the outcome in [7], in [8], in assay [10], in [11], in [12] and in assay [13] was inactive. Also, the compound was classed as inactive in assay [14], in assay [15] and in assay [16]. In assay [9], the AC50 is 18.1 µM (active).

As for `CNC(=S)NC`, the compound was called inactive in assay [1], in assay [2], in assay [3], in assay [4], in assay [17] and in assay [6]. The outcome in assay [7], in [8], in [10], in assay [11], in [13] and in assay [15] was inactive. Also, the outcome in assay [16] was inactive. In assay [9], the half-maximal activity concentration (AC50) is 24.9 µM (active).

Turning to `CC/C=C\CCOC(C)=O`, the call in assay [1], in assay [2], in assay [3], in [4], in assay [18] and in assay [19] was inactive. The compound was called inactive in [6], in [7], in assay [8], in [10], in assay [11] and in assay [12]. Further, the result in [13], in [15] and in assay [16] was inactive. Also, in [9], the AC50 was 70 µM (active).

On to `FC1CC(F)(F)C(F)(F)C1(F)F` (stereo unspecified), for which the compound was called inactive in assay [1], in assay [2], in assay [3], in assay [4], in assay [19] and in [17]. For the same compound, the compound was called inactive in assay [6], in assay [7], in assay [8], in assay [9], in [10] and in assay [11]. Moreover, the compound was called inactive in assay [13], in assay [15] and in assay [16].
